Results filed as inconclusive are left out. Activity calls are given as the source filed them. The calls were made as follows, unless noted: active = hit-call score of the fitted dose curve at least 0.9, where 1 is the maximum; inactive = score below 0.9.
Assays:
[1] = target: Paired box protein Pax-6 (Homo sapiens) (UniProt P26367); experiment: ATG_Pax6_CIS: Attagene CIS-FACTORIAL HepG2 Assay for human Paired Box 6 (PAX6) (AID 2282956); settings: HepG2 CIS-FACTORIAL PAX6 reporter transcription, RNA readout; actives raise or lower the signal
Outline: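 Fluorescent RT-PCR products separated by capillary electrophoresis report PAX6-linked promoter mRNA in HepG2 cells 24 h post-dose. Curves fitted bidirectionally, DMSO as negative control.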

[2] = ATG_PXRE_CIS: Attagene CIS-FACTORIAL HepG2 Assay for human Pregnane X Receptor Element (PXRE) (AID 2282957); settings: HepG2 Attagene CIS-FACTORIAL PXRE reporter, mRNA; actives raise or lower the signal
Outline: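 Endogenous transcription factor activity in HepG2 was gauged through induction of reporter mRNA driven by a cis-regulating promoter element, sampled 24 h post-treatment. Activity was fitted in both directions against DMSO negative control.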

[3] = ATG_PPRE_CIS: Attagene CIS-FACTORIAL HepG2 Assay for human Peroxisome Proliferator-activated Response Element (PPRE) (AID 2282958); settings: HepG2 PPRE cis-element reporter, Attagene transcription factor profiling; actives raise or lower the signal
Outline: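 Read-out: fluorescent reporter mRNA fragments resolved by capillary electrophoresis after RT-PCR. HepG2 cells carried transiently transfected PPRE-driven cis reporter constructs and were dosed for 24 h; gain or loss of signal fitted relative to DMSO.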

[4] = ATG_Sox_CIS: Attagene CIS-FACTORIAL HepG2 Assay for human SRY-box transcription factor (SOX) (AID 2282960); settings: HepG2 Attagene cis-factorial SOX reporter, mRNA; actives raise or lower the signal
Outline: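 Read-out: fluorescent RT-PCR products of SOX1-linked reporter transcripts resolved by capillary electrophoresis, fitted bidirectionally against DMSO. Transiently transfected HepG2 cells, 24 h after chemical exposure, endogenous transcription factor activity.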

[5] = ATG_SREBP_CIS: Attagene CIS-FACTORIAL HepG2 Assay for human Sterol Regulatory Element Binding (SREBP) (AID 2282962); settings: HepG2 Attagene cis-factorial SREBP reporter, mRNA; actives raise or lower the signal
Outline: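 Endogenous factor activity is measured in HepG2 through multiplexed reporter units under cis-element control. Following a 24 h incubation, reporter transcripts are reverse-transcribed, PCR-amplified and sized by capillary electrophoresis; activity is fitted in both directions relative to DMSO.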

[6] = target: Signal transducer and activator of transcription 3 (Homo sapiens) (UniProt P40763); experiment: ATG_STAT3_CIS: Attagene CIS-FACTORIAL HepG2 Assay for human Signal Transducer and Activator of Transcription 3 (STAT3) (AID 2282963); settings: HepG2, Attagene cis-factorial STAT3 reporter transcription; actives raise or lower the signal
Outline: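 HepG2, MRTU-transfected, 24 h dosing. RNA → RT → PCR → FAM label → HpaI → CE. Bidirectional fit vs DMSO.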

[7] = ATG_TA_CIS: Attagene CIS-FACTORIAL HepG2 Assay for human TA Basal Promoter (AID 2282964); settings: HepG2 Attagene CIS-factorial TA basal promoter reporter; actives raise or lower the signal
Outline: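 Cis-factorial format in HepG2: reporters report endogenous factors, not chimeric Gal4 fusions. After 24 h treatment, reporter transcripts were measured by RT-PCR-capillary electrophoresis fluorescence, analysed bidirectionally versus DMSO.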

[8] = ATG_TCF_b_cat_CIS: Attagene CIS-FACTORIAL HepG2 Assay for human T-Cell-Factor with beta-catenin (TCF/b-cat) (AID 2282965); settings: HepG2 TCF/beta-catenin cis-reporter transcription, actives raise or lower the signal
Outline: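 Using capillary electrophoresis as the read-out, labelled reporter cDNA fragments from transiently transfected HepG2 were sized and quantified. Exposure lasted 24 hours; activity in either direction was referenced to DMSO.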

[9] = ATG_TAL_CIS: Attagene CIS-FACTORIAL HepG2 Assay for human TAL Basal Promoter (AID 2282966); settings: HepG2 Attagene cis-factorial TAL promoter reporter; actives raise or lower the signal;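 also: background control endpoint measuring basal TAL promoter reporter mRNA not a specific factor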
Outline: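 Endogenous transcription-factor activity is sensed in HepG2 cells through transfected cis-promoter reporter constructs. After 24 h dosing, reporter transcripts are quantified by RT-PCR and capillary electrophoresis. Gain or loss of signal is fitted relative to DMSO.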

[10] = ATG_TGFb_CIS: Attagene CIS-FACTORIAL HepG2 Assay for human Transforming Growth Factor (TGF) (AID 2282967); settings: HepG2 Attagene CIS TGFb reporter, mRNA transcription; actives raise or lower the signal
Outline: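 Multiplexed cis-reporter HepG2 system, 24 h treatment; mRNA induction read by fluorescence after RT-PCR and CE; DMSO negative control, bidirectional curve fitting.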

[11] = target: Nuclear receptor subfamily 1 group I member 3 (Homo sapiens) (UniProt Q14994); experiment: ATG_CAR_TRANS: Attagene TRANS-FACTORIAL HepG2 Assay for human Constitutive Androstane Receptor (CAR) (AID 2282969; active = hit-call score of the fitted dose curve at least 0.9, where 1 is the maximum;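 also: activators raise reporter mRNA above DMSO so AC50 marks induction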); settings: HepG2 Attagene TRANS-FACTORIAL CAR reporter
Outline: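 Steps: transient transfection of HepG2 with multiple GAL4-UAS reporter units; 24 h compound incubation; RNA isolation, RT-PCR, 6-FAM primer extension, HpaI digest; capillary electrophoresis. Gain-of-signal relative to DMSO negative control.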

[12] = target: Estrogen receptor (Homo sapiens) (UniProt P03372); experiment: ATG_ERa_TRANS: Attagene TRANS-FACTORIAL HepG2 Assay for human Estrogen Receptor alpha (ERa) (AID 2282970; active = hit-call score of the fitted dose curve at least 0.9, where 1 is the maximum); settings: HepG2 Attagene TRANS ERa GAL4 reporter, mRNA
Outline: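 Transfected HepG2 cells carrying GAL4-UAS-driven reporter units were dosed for 24 hours. Total RNA was reverse-transcribed, reporter sequences PCR-amplified, FAM-labelled, HpaI-digested and resolved by capillary electrophoresis. Increases over DMSO control defined activity.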

[13] = target: X-box-binding protein 1 (Homo sapiens) (UniProt P17861); experiment: ATG_Xbp1_CIS: Attagene CIS-FACTORIAL HepG2 Assay for human X-box Binding Protein 1 (XBP1) (AID 2282972); settings: HepG2 XBP1 cis-element reporter, Attagene multiplex; actives raise or lower the signal
Outline: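 Multiplexed cis-reporter readout in transfected HepG2 liver cells. Exposure lasted 24 hours. Activity in either direction was fitted against DMSO as negative control and baseline.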

[14] = target: Steroid hormone receptor ERR1 (Homo sapiens) (UniProt P11474); experiment: ATG_ERRa_TRANS: Attagene TRANS-FACTORIAL HepG2 Assay for human Estrogen-Related Receptor alpha (ERRa) (AID 2282971; active = hit-call score of the fitted dose curve at least 0.9, where 1 is the maximum); settings: HepG2 Attagene TRANS reporter, ERRa transactivation
Outline: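 HepG2 cells were transiently transfected with multiple GAL4-UAS reporter units, then dosed with compound for 24 h. Total RNA was reverse-transcribed, reporter cDNA PCR-amplified and fluorescently labelled, and fragments resolved by capillary electrophoresis; induction was compared with DMSO.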

[15] = ATG_M_19_TRANS: Attagene TRANS-FACTORIAL HepG2 Assay for M19 Transcription Factor (Internal Marker) (AID 2282974; active = hit-call score of the fitted dose curve at least 0.9, where 1 is the maximum); settings: HepG2 Attagene TRANS-FACTORIAL M19 internal marker reporter
Outline: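 24 h chemical exposure of transiently transfected HepG2 (MRTU library). RNA → oligo(dT) RT → PCR → 6-FAM labelling → HpaI cut → CE fluorescence. Positive-direction fit vs DMSO baseline; background internal-marker readout.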

[16] = ATG_Hpa5_TRANS: Attagene TRANS-FACTORIAL HepG2 Assay for human GAL4-Hpa5 Hepatocyte Transcription Factor Basal Promoter (AID 2282975; active = hit-call score of the fitted dose curve at least 0.9, where 1 is the maximum;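 also: hits are increases in reporter mRNA over DMSO baseline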); settings: HepG2 Attagene GAL4-Hpa5 transcription reporter
Outline: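 Gain-of-signal versus DMSO is fitted for reporter mRNA quantified by RT-PCR and capillary electrophoresis after 24 h exposure. This endpoint is an internal background marker in transiently transfected HepG2 cells carrying GAL4-UAS reporter units.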

[17] = ATG_RORE_CIS: Attagene CIS-FACTORIAL HepG2 Assay for human RAR-related Orphan Receptor Element (RORE) (AID 2282959); settings: HepG2 Attagene cis-factorial RORE reporter, mRNA; actives raise or lower the signal
Outline: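 Readout: fluorescent reporter mRNA by RT-PCR plus capillary electrophoresis, 24 h after dosing transfected HepG2 cells. Endogenous transcription factor activity on a cis promoter element is measured. Gain or loss of signal fitted against DMSO.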

Measured: AC50

Chain of Estrogen receptor (Homo sapiens) (P03372 whole entry, looked up, the tested form may be a part): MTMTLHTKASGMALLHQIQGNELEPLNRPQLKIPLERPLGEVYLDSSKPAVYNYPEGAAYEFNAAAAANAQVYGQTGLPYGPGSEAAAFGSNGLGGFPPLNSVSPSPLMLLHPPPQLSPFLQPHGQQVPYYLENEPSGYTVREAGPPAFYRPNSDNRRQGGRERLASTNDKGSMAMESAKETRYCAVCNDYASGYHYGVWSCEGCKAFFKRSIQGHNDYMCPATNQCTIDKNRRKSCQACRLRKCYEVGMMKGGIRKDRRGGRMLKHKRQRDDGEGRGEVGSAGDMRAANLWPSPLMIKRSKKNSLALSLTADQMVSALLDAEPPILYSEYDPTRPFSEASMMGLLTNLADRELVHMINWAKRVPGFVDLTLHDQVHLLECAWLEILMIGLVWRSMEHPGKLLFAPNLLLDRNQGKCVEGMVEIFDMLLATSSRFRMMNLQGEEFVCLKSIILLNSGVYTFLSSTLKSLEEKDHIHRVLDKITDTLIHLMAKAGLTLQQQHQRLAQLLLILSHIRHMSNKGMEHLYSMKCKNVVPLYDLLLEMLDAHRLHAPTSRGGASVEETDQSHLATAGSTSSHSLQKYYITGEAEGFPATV
Chain of Signal transducer and activator of transcription 3 (Homo sapiens) (P40763 whole entry, looked up): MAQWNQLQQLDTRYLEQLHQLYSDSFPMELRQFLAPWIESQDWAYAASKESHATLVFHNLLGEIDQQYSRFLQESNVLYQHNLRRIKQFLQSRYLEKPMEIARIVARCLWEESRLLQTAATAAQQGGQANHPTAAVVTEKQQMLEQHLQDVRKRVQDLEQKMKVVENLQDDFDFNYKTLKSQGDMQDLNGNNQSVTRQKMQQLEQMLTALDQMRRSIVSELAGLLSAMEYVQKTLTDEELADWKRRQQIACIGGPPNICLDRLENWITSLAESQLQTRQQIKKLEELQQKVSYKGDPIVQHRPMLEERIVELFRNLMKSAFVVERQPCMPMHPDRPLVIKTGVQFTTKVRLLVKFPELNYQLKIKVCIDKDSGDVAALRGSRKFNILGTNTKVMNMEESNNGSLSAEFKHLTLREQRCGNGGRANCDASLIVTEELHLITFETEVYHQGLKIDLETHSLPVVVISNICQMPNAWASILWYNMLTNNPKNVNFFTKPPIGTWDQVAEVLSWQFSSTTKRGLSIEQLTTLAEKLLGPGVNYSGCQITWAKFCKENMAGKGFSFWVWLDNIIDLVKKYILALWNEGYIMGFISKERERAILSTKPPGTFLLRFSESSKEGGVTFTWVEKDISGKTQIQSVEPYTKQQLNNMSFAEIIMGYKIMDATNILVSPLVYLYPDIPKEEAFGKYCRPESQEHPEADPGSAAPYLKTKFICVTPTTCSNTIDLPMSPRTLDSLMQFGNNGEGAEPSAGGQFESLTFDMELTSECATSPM
Chain of Nuclear receptor subfamily 1 group I member 3 (Homo sapiens) (Q14994 whole entry, looked up, the tested form may be a part): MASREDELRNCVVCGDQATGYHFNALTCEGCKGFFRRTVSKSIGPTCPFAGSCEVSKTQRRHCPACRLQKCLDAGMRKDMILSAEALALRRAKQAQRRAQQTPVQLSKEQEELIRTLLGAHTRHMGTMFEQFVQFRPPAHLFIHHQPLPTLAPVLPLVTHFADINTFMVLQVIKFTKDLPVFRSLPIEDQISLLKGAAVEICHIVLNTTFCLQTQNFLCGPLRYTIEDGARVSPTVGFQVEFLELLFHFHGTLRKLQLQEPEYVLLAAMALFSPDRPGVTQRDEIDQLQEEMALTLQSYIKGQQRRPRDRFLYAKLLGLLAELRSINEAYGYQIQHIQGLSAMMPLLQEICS
Chain of Paired box protein Pax-6 (Homo sapiens) (P26367 whole entry, looked up): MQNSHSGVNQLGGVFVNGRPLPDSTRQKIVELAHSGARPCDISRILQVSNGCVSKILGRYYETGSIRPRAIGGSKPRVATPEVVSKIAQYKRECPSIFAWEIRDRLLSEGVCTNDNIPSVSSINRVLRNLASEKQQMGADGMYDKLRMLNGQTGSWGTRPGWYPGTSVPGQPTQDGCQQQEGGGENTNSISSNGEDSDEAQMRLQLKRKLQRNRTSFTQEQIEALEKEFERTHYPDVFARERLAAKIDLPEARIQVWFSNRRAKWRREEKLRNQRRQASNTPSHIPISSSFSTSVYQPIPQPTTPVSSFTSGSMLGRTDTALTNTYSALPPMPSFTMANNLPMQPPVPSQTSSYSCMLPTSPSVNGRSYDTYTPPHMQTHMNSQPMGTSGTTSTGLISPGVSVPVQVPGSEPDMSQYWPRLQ
Chain of X-box-binding protein 1 (Homo sapiens) (P17861 whole entry, looked up): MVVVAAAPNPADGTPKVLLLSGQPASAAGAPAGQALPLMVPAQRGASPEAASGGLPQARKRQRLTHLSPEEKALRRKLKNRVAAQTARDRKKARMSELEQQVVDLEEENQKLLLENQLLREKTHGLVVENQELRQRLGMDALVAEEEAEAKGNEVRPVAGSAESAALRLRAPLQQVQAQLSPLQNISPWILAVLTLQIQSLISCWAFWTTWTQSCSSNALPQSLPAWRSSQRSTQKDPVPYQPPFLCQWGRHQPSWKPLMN
Chain of Steroid hormone receptor ERR1 (Homo sapiens) (P11474 whole entry, looked up, the tested form may be a part): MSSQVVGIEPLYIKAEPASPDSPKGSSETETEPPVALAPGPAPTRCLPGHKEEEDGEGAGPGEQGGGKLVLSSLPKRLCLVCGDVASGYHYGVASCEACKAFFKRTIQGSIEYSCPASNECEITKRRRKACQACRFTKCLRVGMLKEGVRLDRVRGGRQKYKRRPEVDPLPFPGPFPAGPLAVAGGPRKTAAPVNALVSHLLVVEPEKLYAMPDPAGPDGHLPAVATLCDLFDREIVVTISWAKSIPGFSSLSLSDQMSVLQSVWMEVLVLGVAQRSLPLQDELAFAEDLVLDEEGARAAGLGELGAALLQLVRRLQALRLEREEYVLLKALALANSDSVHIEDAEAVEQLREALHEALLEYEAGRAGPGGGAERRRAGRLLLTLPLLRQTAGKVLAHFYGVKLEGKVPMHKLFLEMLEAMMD

CNC(=O)/C=C(\C)OP(=O)(OC)OC
inactive: [1] | [2] | [3] | [4] | [5] | [6] | [7] | [8] | [9] | [10] | [11] | [12] | [13]

CC[C@H](C)[C@H]1O[C@]2(C=C[C@@H]1C)C[C@@H]1C[C@@H](C/C=C(\C)[C@@H](O[C@H]3C[C@H](OC)[C@@H](O[C@H]4C[C@H](OC)[C@@H](O)[C@H](C)O4)[C@H](C)O3)[C@@H](C)/C=C/C=C3\CO[C@@H]4[C@H](O)C(C)=C[C@@H](C(=O)O1)[C@]34O)O2 (tested in a mixture with another compound)
inactive: [1] | [4] | [5] | [6] | [7] | [8] | [9] | [10] | [12] | [14] | [13] | [15] | [16]
active: [2] 1.75 µM

COC(=O)c1ccccc1S(=O)(=O)NC(=O)N(C)c1nc(C)nc(OC)n1
active: [2] 64.7 µM
inactive: [1] | [3] | [4] | [5] | [6] | [7] | [8] | [9] | [10] | [11] | [13]

CNC(=O)CSP(=S)(OC)OC
inactive: [1] | [2] | [3] | [17] | [4] | [5] | [6] | [7] | [8] | [9] | [10] | [11] | [12] | [13] | [16]

CC(C)N(C(=O)COc1nnc(C(F)(F)F)s1)c1ccc(F)cc1
active: [2] 7.54 µM | [13] 29.7 µM
inactive: [1] | [3] | [17] | [4] | [5] | [6] | [7] | [8] | [9] | [10] | [12] | [15]

CCc1ccc(C(=O)NN(C(=O)c2cc(C)cc(C)c2)C(C)(C)C)cc1
active: [2] 1.28 µM
inactive: [1] | [3] | [17] | [4] | [5] | [6] | [7] | [8] | [9] | [10] | [12] | [14] | [13] | [16]

O=C(O)COc1ccc(Cl)cc1Cl
inactive: [1] | [2] | [4] | [5] | [6] | [7] | [8] | [9] | [10] | [13] | [15] | [16]
